Source: PubChem BioAssay
D3 antag – D3 dopamine receptor (human) antagonism; P35462; D3R cells, DiscoveRx beta-arrestin luminescence, antagonist mode; stronger effect = lower value; max response, negative = inhibition, %; hit rate 2.5% among 360,000; AID 652054; in the data active means max response below about -50%; inconclusive means no clear call, values can overlap the other calls; further: on the % scale 0 is the no-effect control and ±100 the full control effect
Target sequence (P35462 whole entry, looked up): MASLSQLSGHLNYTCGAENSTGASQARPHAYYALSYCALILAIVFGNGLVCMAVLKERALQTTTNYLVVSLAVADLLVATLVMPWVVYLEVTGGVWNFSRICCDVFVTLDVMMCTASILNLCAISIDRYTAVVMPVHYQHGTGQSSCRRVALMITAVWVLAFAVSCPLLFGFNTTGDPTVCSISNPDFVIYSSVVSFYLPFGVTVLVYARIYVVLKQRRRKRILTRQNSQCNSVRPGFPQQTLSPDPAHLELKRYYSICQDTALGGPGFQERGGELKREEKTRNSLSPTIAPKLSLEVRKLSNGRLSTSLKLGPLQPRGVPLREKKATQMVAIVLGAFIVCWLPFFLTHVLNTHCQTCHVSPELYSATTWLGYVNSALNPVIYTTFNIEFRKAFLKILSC
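Cells expressing the human receptor were seeded at 1500 cells/well, incubated overnight at 37 degrees C in 5% CO2, then exposed to library compounds with dopamine controls for 90 minutes at 37 degrees C before luminescent detection.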
D1 agonist – activates the human D1 dopamine receptor; HEK293 T-REx D1 cells, calcium flux, agonist mode; hit rate 1% among 360,000; activation, % at 2 µM; P21728; in the data active means activation above about 30%; further: 0% is about no effect
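Tetracycline-induced HEK293 TREx D1 cells, force-coupled to calcium signalling, were dye-loaded with a no-wash calcium kit. Compound was pin-added after a 10 s baseline. Fluorescence was read kinetically at 1 cycle/s for 180 s, with calcium rises flagged as agonism.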
Chronic BCR inh – chronic active BCR signaling inhibition | ABC-DLBCL IkBa-CBG/CBR reporter, luminescence ratio, 4 h | AID 493014 | Potency, µM (top dose mostly 46.1 µM), inactives show at the highest dose activity change, negative = inhibition, most hits filed as inhibitors | hit rate 0.05% among 340,000; active means well fitted inhibition curve with a large enough effect in the signal ratio, with a control signal flat, not every such curve was filed as active; inconclusive means small, poorly fitted or top-dose-only effect, or effect the other way, or a change in a side signal; the % refers to the signal ratio;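 further: potency means the concentration at half of the fitted maximal effect; plate controls were basal doxycycline-induced cells for no effect and cells given 10 µM MG132 for full effect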
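TMD8 ABC-DLBCL cells carrying doxycycline-inducible green luciferase fused to IkappaBalpha plus unfused red luciferase were exposed to compounds (up to 46 uM) for 4 hrs at 37C. Activity came from the overlap-corrected green/red luminescence ratio.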
D3 ag – agonists of human D3 dopamine receptor; D3R DiscoveRx beta-arrestin cells, luminescence, 90 min; max activation, %; P35462; AID 652048; hit rate 0.58% among 410,000; in the data active means max activation above about 30%; further: 0% is about no effect
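Agonist mode: compounds and dopamine controls were applied to plated cells for 90 min at 37 degrees C after an overnight attachment at 1500 cells/well. Luminescent read-out followed 30 - 60 minutes at room temperature with DiscoveRx detection reagent.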
D1 antag – blocks dopamine activation of the human D1 receptor | P21728 | HEK293 TREx D1 cells, calcium flux, dopamine EC80; stronger effect = lower value | activity change, negative = inhibition, % at 10 µM | hit rate 3.2% among 360,000 | AID 504652; in the data active means activity change below about -30%; further: on the % scale 0 is the no-effect control and ±100 the full control effect
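After overnight tetracycline induction at 30 C, force-coupled D1 HEK293 cells took up a no-wash calcium dye at room temperature. Compounds were added and monitored 180 s, and the response to EC80 dopamine was then recorded.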
D1 potentiator – enhances dopamine response at the human D1 receptor; AID 504651; hit rate 0.036% among 360,000; potentiation, % at 10 µM; P21728; HEK293 TREx D1 cells, calcium flux, dopamine EC20 potentiation; in the data active means potentiation above about 30%; further: 0% is about no effect
An asterisk follows results filed as active; ? = inconclusive; . = no result shown; ! = not confirmed by another sample. Sampled rows, rich in hits. Any-hit rate of the full collection: about 6%.

SMILES	D3 antag	D1 agonist	Chronic BCR inh	D3 ag	D1 antag	D1 potentiator
Cc1ccc(CS(=O)(=O)CCC(=O)NCc2ccccc2Cl)cc1	9	43*	-6%	-19	-5	-7
COc1ccc(CN(C)C(=O)c2cccc(S(=O)(=O)NCc3ccccc3)c2)cc1F	7	.	.	-7	.	.
O=C(Cn1nnc(-c2ccccc2)n1)N/N=C/c1cc([N+](=O)[O-])ccc1O	-76*	1	-1%	-20	4	-7
CN(C)C(=O)CCC(=O)N1CCCC(C(=O)c2ccc3c4c(cccc24)CC3)C1 (stereo not given)	-3	2	-1%	12	7	2
COc1ccc(OC(=O)N(C)C[C@@H]2OCc3cn(nn3)CCCC(=O)N([C@@H](C)CO)C[C@H]2C)cc1	-17	.	.	-5	.	.
COc1ccc(-n2c(SCC(=O)NCc3ccc(C)cc3)nc3n[nH]c(C)c3c2=N)cc1	.	2	0%	10	6	-4
Cc1ccn2c(Nc3ccc4c(c3)OCO4)c(-c3ccccn3)nc2c1	-54*	6	4%	-17	4	-4
CC(C)Oc1ccccc1OC1(C)CCN(Cc2ccc(OC(F)(F)F)cc2)C1 (stereo not given)	-24	.	.	-14	.	.
CC1(C)CC(=O)C2=C(C1)NC(SCC(=O)Nc1ccccc1)=C(C#N)C2c1ccco1 (stereo not given)	18	3	?	3	7	11
Cn1ccn(CCCCCCn2ccn(C)c2=S)c1=S	0	.	.	-12	.	.
Cc1ccc(CN(Cc2ccco2)C(=O)c2oc3c(C)c(C)ccc3c2C)cc1	.	18	.	6	-4	1
CCC(C)(C)C1CCc2[nH]nc(C(=O)NC3CCCCC3)c2C1 (stereo not given)	-62*	0	1%	-44	12	3
CC(=O)Nc1ccccc1NS(=O)(=O)c1ccccc1NO	.	4	.	.	14	2
Cc1nnc(Sc2nc3ccccc3o2)c2ccccc12	-68*	1	?	-5	-6	0
Cc1cc(N2CCC(C)CC2)nc2ccc(NC(=O)/C=C/c3cccc(Cl)c3)cc12	.	-1	.	-1	-9	1
Cc1cc(SCC(=O)OCC(=O)NCc2ccc3c(c2)OCO3)c(C)cc1Br	19	14	2%	1	-38*	-2
Cc1ccc(-c2nn(-c3ccccc3)cc2/C=N/NS(=O)(=O)c2ccccc2)cc1	-54*	0	?	-10	-6	-4
CC(=O)N1CCc2cc(S(=O)(=O)NC(Cc3ccccc3)C(=O)Nc3cc(C)ccn3)ccc21 (stereo not given)	-71*	1	10%	-12	-7	2
OC1(c2ccccc2)CCN(Cc2ccccc2)C2CCCCC21 (stereo not given)	-85*	5	-1%	12	9	0
CCN1CCC[C@H]1CNC(=O)c1c(OC)ccc(Br)c1OC	-55*	-1	-5%	-79	34	-1
O=S(=O)(O)c1nnc2sc3ccccc3n12	19	2	0%	-5	-36*	-2
COc1ccc(Cl)cc1NC(=O)c1nn(C)c2c1CS(=O)(=O)c1ccccc1-2	.	0	.	4	-14	-4
COC(=O)c1ccc(OCC2c3cc(OC)c(OC)cc3CCN2C(=O)c2ccc(F)cc2)cc1 (stereo not given)	.	8	-15%	-6	-39*	-3
O=C(Oc1cccc2cccnc12)c1cccs1	?	1	?	-31	-1	2
O=[N+]([O-])c1ccc(N(c2ccccc2)c2ccccc2)cc1	25	42*	?	5	21	1
SMILES	D3 antag	D1 agonist	Chronic BCR inh	D3 ag	D1 antag	D1 potentiator
CCc1cccc2c(C(=O)C(NCCOC)c3ccccc3)c[nH]c12 (stereo not given)	-10	14	6%	-2	-17	-6
O=C(Cn1nc2ccccc2n1)N/N=C/c1cc([N+](=O)[O-])ccc1O	-65*	1	?	1	-3	-5
Oc1ccc(Nc2nc(N3CCCC3)c3ccccc3n2)cc1	-71*	1	?	-1	-40*	-10
CCCN1C=CC(=C/C=C(\C#N)C(=O)OCC)C=C1	.	33*	9%	.	-7	0
COC(=O)c1cc(Nc2nc3ccccc3nc2NS(=O)(=O)c2ccc(C)cc2)ccc1Cl	.	17	.	5	-31*	-4
O=C(O)CCC(=O)N1CCc2cc(S(=O)(=O)NCc3ccc(F)cc3)ccc21	.	2	.	0	1	-4
Cc1noc(C)c1CN(C(=S)NC(C)C)c1ccccc1	-8	3	-3%	-7	-32*	-5
CCOC(=O)C1=C(C)NC(C)=C(C(=O)OCC)C1C(=O)OCC(=O)N(C)C	14	0	-1%	8	-60*	-2
CCN1CCN(CCCNC(=O)CCc2nc(-c3ccc(OC)cc3)no2)CC1	4	1	-14%	-2	6	-5
Cc1ccc(S(=O)(=O)NCCc2cn3ccsc3n2)c(C)c1	.	1	.	-8	1	-6
COc1ccc(CNC2CCSc3ccccc32)cc1OC (stereo not given)	36	2	?	-10	-32*	-3
Nc1ccccc1C(=O)NCCCN1CCN(c2cccc(Cl)c2)CC1	-73*	.	.	-10	.	.
COc1cc(OC)c2c(-c3ccccc3)cc(=O)oc2c1C(CC(=O)N1CCOCC1)c1ccc(N(C)C)cc1 (stereo not given)	2	1	?	5	-8	-9
COc1ccc(NC(=O)CCCS(=O)(=O)c2nc(-c3ccc(OC)c(OC)c3)cc(C(F)(F)F)n2)cc1OC	.	0	.	-24	-12	-6
Cc1ccc(C)c(OCCOCCN2CCOCC2)c1	-56*	2	2%	-18	-4	-9
COc1ccc2c(c1)CC1c3c(cc4c(c3-2)OCO4)CC[N+]1(C)[O-] (stereo not given)	12	9	5%	2	14	-3
COc1ccc(CCN2C(=O)c3oc4cc(C)cc(C)c4c(=O)c3C2c2ccc(F)cc2)cc1OC (stereo not given)	.	0	.	-5	1	0
COc1cc(/C=C/C(O)=C/C(=O)/C=C/c2ccc(O)cc2)ccc1O	15	351*	?	-1	-21	-5
COc1ccc(CNc2ncnc3c2[nH]c2ccccc23)cc1	-5	33*	-11%	-5	-42*	-2
C/C=C/c1ccc(OCCCCN2CC(C)CC(C)C2)c(OC)c1 (stereo not given)	-74*	4	?	-39	9	-7
